Results filed as inconclusive are left out. Calls of active or inactive are those of the source. Unless noted, calls come from the whole dose curve; as a rule, active = well fitted curve in the direction sought with a large enough effect in the repeat runs; inconclusive = weak or mixed curves; inactive = no such curve, though single readings can be large; an effect the other way counts as inactive or inconclusive.
How the values were obtained:
[1] = qHTS assay to identify small molecule agonists of the vitamin D receptor (VDR) signaling pathway - cell viability counter screen (AID 743224); note: series mostly up to about 63 µM; % is set by controls: 0 for no effect and ±100 for the full control effect; nearly all actives have a fitted effect of over 50% in size
Method in brief: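 Compounds were pin-transferred onto VDR-bla cells plated 4 h earlier; following 16 h incubation at 37C, cell viability was quantified by CellTiter-Glo luminescence after 30 min at room temperature.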

[2] = qHTS assay to identify small molecule antagonists of the vitamin D receptor (VDR) signaling pathway - cell viability counter screen (AID 743225); note: % is set by controls: 0 for no effect and ±100 for the full control effect; nearly all actives have a fitted effect of over 50% in size
Method in brief: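 Parallel cytotoxicity test: VDR-UAS-bla HEK 293T, 3 nM (final) 1-alpha,25-dihydroxyvitamin D3 with test compound, 16 h, 37C. Endpoint is CellTiter-Glo luminescence in the same wells.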

[3] = qHTS assay to identify small molecule agonists of the NFkB signaling pathway (AID 1159509; active = well fitted curve in the direction sought with a large enough effect in the signal ratio in the repeat runs, not every such curve was filed as active; the % refers to the signal ratio; note: series mostly up to about 61 µM; % is set by controls: 0 for no effect and ±100 for the full control effect)
Method in brief: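 Readout: FRET fluorescence, 405 nm excitation, 460/530 nm emission; beta-lactamase expression disrupts FRET. Cells: ME-180 stably carrying NF-kB-driven bla reporter. Compound exposure 5 hr, 37 C, 5% CO2.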

[4] = qHTS assay to identify small molecule agonists of the NFkB signaling pathway - cell viability counter screen (AID 1159515; calls by dose curve; note: series mostly up to about 61 µM; % is set by controls: 0 for no effect and ±100 for the full control effect; nearly all actives have a fitted effect of over 55% in size)
Method in brief: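 Parallel cytotoxicity counter screen in ME-180 cells carrying an NFkB-response-element beta-lactamase reporter, 2,000 cells/well. Compound exposure lasted 5 hr at 37 C, 5% CO2. Cell viability was quantified by CellTiter-Glo luminescence.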

[5] = qHTS assay to identify small molecule agonists of the endoplasmic reticulum stress response signaling pathway (AID 1159516; active = well fitted activation curve with a large enough effect in the signal ratio in the repeat runs, not every such curve was filed as active; the % refers to the signal ratio; note: % is set by controls: 0 for no effect and ±100 for the full control effect)
Method in brief: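 Using a HeLa line with an ESRE-driven beta-lactamase gene, agonist activity was measured by FRET substrate fluorescence (460 and 530 nm emission) after cells were treated with compounds for 5 hr at 37 C and 5% CO2.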

[6] = qHTS assay to identify small molecule agonists of the endoplasmic reticulum stress response signaling pathway - cell viability counter screen (AID 1159517; calls by dose curve;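 note: HeLa cells carrying an ER stress response element beta-lactamase reporter; series mostly up to about 61 µM; % is set by controls: 0 for no effect and ±100 for the full control effect; nearly all actives have a fitted effect of over 50% in size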)
Method in brief: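 Steps: seed 1,500 ESRE-bla HeLa cells per well; incubate overnight at 37 C, 5% CO2; add compounds in DMSO for 5 hr; run FRET substrate 2 hr RT; add CellTiter-Glo, wait 30 min, read luminescence.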

[7] = qHTS assay to identify small molecule antagonists of the retinoid-related orphan receptor gamma (ROR-gamma) signaling pathway - cell viability counter screen (AID 1159520); note: % is set by controls: 0 for no effect and ±100 for the full control effect; nearly all actives have a fitted effect of over 50% in size
Method in brief: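 Tet-on ROR gamma CHO cells were given compounds for 2 hr, then doxycycline hyclate at 1 uM final, and incubated 16 hr at 37 C. Viability was measured as ATP content by CellTiter-Glo luminescence.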

[8] = biological target: Nuclear receptor ROR-gamma (Homo sapiens) (UniProt P51449); assay: qHTS assay to identify small molecule antagonists of the retinoid-related orphan receptor gamma (ROR-gamma) signaling pathway (AID 1159521)
Method in brief: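 Decreased RORE-driven luciferase luminescence indicates antagonism. Tet-on RORγ CHO cells received compound, then 1 uM final doxycycline 2 h later; signal read after 16 h incubation.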

[9] = qHTS assay to identify small molecule agonists of the AP-1 signaling pathway - cell viability counter screen (AID 1159525; calls by dose curve; note: nearly all actives have a fitted effect of over 55% in size)
Method in brief: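 Same-well cytotoxicity counter screen of the Tox21 10K library in ME-180 cells. The readout is ATP-dependent luminescence after 5 h compound treatment. Data are normalised to DMSO and tetra n-octyl ammonium bromide controls.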

[10] = qHTS assay to identify small molecule agonists of the AP-1 signaling pathway (AID 1159526; calls by dose curve; note: % is set by controls: 0 for no effect and ±100 for the full control effect)
[11] = biological target: Retinoic acid receptor RXR-alpha (Homo sapiens) (UniProt P19793); assay: qHTS assay to identify small molecule agonists of the RXR signaling pathway (AID 1159527; calls by dose curve; note: % is set by controls: 0 for no effect and ±100 for the full control effect; nearly all actives have a fitted effect of over 35% in size)
Method in brief: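 16 hr incubation of compound-treated RXR-alpha-UAS-bla HEK 293T cells (2% charcoal-stripped FBS, 37 C) preceded a 2 hr room-temperature LiveBLAzer FRET substrate step and blue/green fluorescence measurement.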

[12] = qHTS assay to identify small molecule agonists of the RXR signaling pathway - cell viability counter screen (AID 1159529)
Method in brief: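 In this parallel viability measure, GeneBLAzer RXR-alpha HEK 293T cells (2% charcoal-stripped FBS) were given a 5 hr preincubation, treated with compounds 16 hr at 37 C, and read by CellTiter-Glo luminescence.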

[13] = qHTS assay to identify small molecule antagonists of the retinoid acid receptor (RAR) signaling pathway - cell viability counter screen (AID 1159551); note: % is set by controls: 0 for no effect and ±100 for the full control effect; nearly all actives have a fitted effect of over 35% in size
Method in brief: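 ATP-based viability, C3RL4 cells, 6 h at 37 C with 1 uM final retinol co-added after compound; luminescence read 30 min post CellTiter-Glo, RT.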

[14] = qHTS assay to identify small molecule antagonists of the retinoic acid receptor (RAR) signaling pathway (AID 1159552)
Method in brief: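 C3RL4 RARE-luc cells, overnight plating; retinol 1 uM final added right after compound; 6 hr 37 C; luciferase read at 30 min RT.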

[15] = qHTS assay to identify small molecule agonists of the retinoic acid receptor (RAR) signaling pathway (AID 1159553); note: % is set by controls: 0 for no effect and ±100 for the full control effect
Method in brief: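 Quantitative high-throughput format: the Tox21 10K library was tested on C3RL4 RARE-luciferase cells for 6 hr at 37 C and 5% CO2, with luminescence measured after a 30 min room-temperature reagent step.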

[16] = qHTS assay to identify small molecule antagonists of the estrogen related receptor (ERR) signaling pathway - cell viability counter screen (AID 1224818)
Method in brief: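 Quantitative high-throughput viability counter screen in ERR cells. Compounds (DMSO) incubated 17.5 h at 37 C; read-out was CellTiter-Fluor fluorescence.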

[17] = qHTS assay to identify small molecule antagonists of the estrogen related receptor signaling pathway with the pleiotropic PPARgamma coactivator (PGC) cell viability counter screen (AID 1224822)
Method in brief: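 Cytotoxicity in the PGC/ERR cell line is assessed with CellTiter-Fluor, read as fluorescence intensity 30 min after reagent addition, following 17.5 h compound treatment at 37 C.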

[18] = qHTS assay to identify small molecule antagonists of the estrogen related receptor (ERR) signaling pathway (AID 1224819)
Method in brief: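 ERR reporter cell line (NTP) plated at 2,000 cells/well, settled 6 h at 37C/5% CO2, then exposed to LOPAC compounds for 18 h at 37C. One-Glo luciferase luminescence read after 30 min at room temperature.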

[19] = qHTS assay to identify small molecule agonists of the estrogen related receptor (ERR) signaling pathway (AID 1224820); note: % is set by controls: 0 for no effect and ±100 for the full control effect
Method in brief: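 Luminescence readout (One-Glo, 30 min RT) from NTP-supplied ERR cell line exposed to compounds for 18 h at 37 C. Cells seeded 2,000 per well and pre-incubated 6 h before pin-tool compound transfer.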

[20] = test system: estrogen-related receptor alpha (ERRalpha) with PGC-1alpha coactivator, human; assay: qHTS assay to identify small molecule antagonists of the estrogen related receptor signaling pathway with the pleiotropic PPARgamma coactivator (PGC) (AID 1224821; calls by dose curve)
Method in brief: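 PGC/ERR reporter cells; 6 h pre-incubation 37 C/5% CO2; pin-tool compound in DMSO, 18 h 37 C; One-Glo added, 30 min RT; luminescence read. qHTS antagonist mode.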

Chain of Retinoic acid receptor RXR-alpha (Homo sapiens) (P19793 whole entry, looked up): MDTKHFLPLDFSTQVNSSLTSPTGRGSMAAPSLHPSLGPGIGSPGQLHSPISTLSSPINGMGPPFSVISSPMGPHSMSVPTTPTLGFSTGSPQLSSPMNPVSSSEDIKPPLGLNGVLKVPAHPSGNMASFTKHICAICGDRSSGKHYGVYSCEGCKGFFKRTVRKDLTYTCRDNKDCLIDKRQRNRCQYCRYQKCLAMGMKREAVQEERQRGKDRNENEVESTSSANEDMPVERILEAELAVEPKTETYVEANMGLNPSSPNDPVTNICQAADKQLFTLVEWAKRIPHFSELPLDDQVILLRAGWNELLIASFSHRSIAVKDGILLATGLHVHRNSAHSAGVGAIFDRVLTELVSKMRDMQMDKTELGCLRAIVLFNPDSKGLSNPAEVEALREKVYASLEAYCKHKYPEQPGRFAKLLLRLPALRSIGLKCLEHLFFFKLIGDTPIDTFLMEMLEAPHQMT

NS(=O)(=O)c1cc(C(=O)O)cc(N2CCCC2)c1Oc1ccccc1
inactive: Potency [1] | Potency [2] | outcome [3] | outcome [4] | outcome [5] | outcome [6] | outcome [7] | Potency [8] | Potency [9] | outcome [10] | Potency [11] | Potency [12] | outcome [13] | Potency [14] | Potency [15]

NS(=O)(=O)c1cc2c(cc1Cl)NC(C1CC3C=CC1C3)NS2(=O)=O (stereo not drawn)
inactive: Potency [1] | Potency [2] | outcome [3] | outcome [4] | outcome [5] | outcome [6] | outcome [7] | Potency [8] | Potency [9] | outcome [10] | Potency [11] | Potency [12] | outcome [13] | Potency [15] | outcome [16] | outcome [17]

Cc1c(NC(C)C)c(=O)n(-c2ccccc2)n1C
inactive: Potency [1] | Potency [2] | outcome [3] | outcome [4] | outcome [5] | outcome [6] | outcome [7] | Potency [8] | Potency [9] | outcome [10] | Potency [11] | Potency [12] | outcome [13] | Potency [14] | Potency [15]

Cc1cc(O)cc2c1O[C@](C)(CCC[C@H](C)CCC[C@H](C)CCCC(C)C)CC2
inactive: Potency [1] | outcome [3] | outcome [4] | outcome [5] | outcome [6] | outcome [7] | Potency [8] | Potency [9] | outcome [10] | Potency [11] | Potency [12] | outcome [13] | Potency [15]

CCS(=O)(=O)c1ccc(OC)c(C(=O)OC)c1
inactive: Potency [1] | Potency [2] | outcome [3] | outcome [4] | outcome [5] | outcome [6] | outcome [7] | Potency [8] | Potency [9] | outcome [10] | Potency [11] | Potency [12] | outcome [13] | Potency [14] | Potency [15]

CC(=O)c1ccccc1O
inactive: Potency [1] | Potency [2] | outcome [3] | outcome [4] | outcome [5] | outcome [6] | outcome [7] | Potency [8] | Potency [9] | outcome [10] | Potency [11] | Potency [12] | outcome [13] | Potency [14] | Potency [15]

Oc1ccc(C2CNCCc3c2cc(O)c(O)c3Cl)cc1 (stereo not drawn)
inactive: Potency [1] | Potency [2] | outcome [3] | outcome [4] | outcome [5] | outcome [6] | outcome [7] | Potency [8] | Potency [9] | outcome [10] | Potency [11] | Potency [12] | outcome [13] | Potency [15] | outcome [16] | outcome [17]

CCSC(=O)N(CC(C)C)CC(C)C
inactive: Potency [1] | Potency [2] | outcome [3] | outcome [4] | outcome [5] | outcome [6] | outcome [7] | Potency [8] | Potency [9] | outcome [10] | Potency [11] | Potency [12] | outcome [13] | Potency [14] | Potency [15]

c1cnc(N2CCN(Cc3ccc4c(c3)OCO4)CC2)nc1
inactive: Potency [1] | outcome [3] | outcome [4] | outcome [5] | outcome [6] | outcome [7] | Potency [8] | Potency [9] | outcome [10] | Potency [11] | Potency [12] | outcome [13] | Potency [15] | outcome [16] | outcome [17]

O=C(O)CN(CCOCCOCCN(CC(=O)O)CC(=O)O)CC(=O)O
inactive: activity change, negative = cytotoxicity [1] 7.18% [at 0.55 µM] | viability change, negative = cytotoxic [2] 0.79% [at 0.628 µM] | activation [3] -0.0067% [at 0.628 µM] | activity, negative = cytotoxic [4] 7.66% [at 0.628 µM] | activation [5] 0.191% [at 0.628 µM] | activity change, negative = cytotoxicity [6] 11.3% [at 0.628 µM] | activity, negative = cytotoxicity [7] 0.0573% [at 0.349 µM] | activity change, negative = inhibition [8] 4.15% [at 0.35 µM] | viability change, negative = cytotoxic [9] -1.21% [at 0.29 µM] | activation [10] -6.2% [at 0.29 µM] | activation [11] 10% [at 0.29 µM] | activity change, negative = cytotoxicity [12] -0.722% [at 0.29 µM] | activity change, negative = cytotoxicity [13] 0.187% [at 0.349 µM] | activation [15] 2.01% [at 0.756 µM] | outcome [16] | outcome [18] | outcome [19] | outcome [20] | outcome [17]

Cc1ccc(=O)n(-c2ccccc2)c1
inactive: Potency [1] | Potency [2] | outcome [3] | outcome [4] | outcome [5] | outcome [6] | outcome [7] | Potency [8] | Potency [9] | outcome [10] | Potency [11] | Potency [12] | outcome [13] | Potency [15] | outcome [16] | outcome [18] | outcome [19] | outcome [20] | outcome [17]

CCCCC/C=C\CCC=O
inactive: Potency [1] | Potency [2] | outcome [3] | outcome [4] | outcome [5] | outcome [6] | outcome [7] | Potency [8] | Potency [9] | outcome [10] | Potency [11] | Potency [12] | outcome [13] | Potency [14] | Potency [15]

Reference: PubChem BioAssay (Tox21)
